The values below come from PubChem BioAssay (NCATS).

Values joined by “and” are separate entries in the source; they are usually repeats but may differ in a detail not shown here. Equal entries are not always repeated. Inconclusive results are not listed. A structure can be active in one record and inactive in another. Active and inactive are the calls of the source. Calls follow the shape of the dose curve; as a rule, active = well fitted curve in the direction sought with a large enough effect; inconclusive = small, poorly fitted or top-dose-only effect, or another doubt; inactive = no such curve, though single readings can be large; an effect the other way counts as inactive or inconclusive.

Test [1] deals with MKL-1. As to the kind of experiment: qHTS assay to identify novel small-molecules to repurpose for Merkel cell carcinoma treatment (AID 1296009). Also: nearly all actives have a fitted effect of over 60% in size. Also: potency is read from the fitted curve at half-maximal effect. The note with it: MCC and control cell lines, CellTiter-Glo viability, 72 h; series mostly up to 46 µM. An outline of the steps:
(§1)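 Cells exposed to NPC (8-point) and MIPE (11-point) compound dilutions for 72 hr at 37 degree celsius; viability read by CellTiter-Glo luminescence, normalized to no-cell and DMSO in-plate controls.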
A general note: qHTS replaces the single test concentration by a dilution series.

Test [2] relates to MKL-2. Described as above. The note with it: MCC and control cell lines, CellTiter-Glo viability, 72 h; series mostly up to 46 µM. An outline of the steps:
as §1

Test [3] deals with UISO. The test is described as above. The note with it: MCC and control cell lines, CellTiter-Glo viability, 72 h; series mostly up to 46 µM. An outline of the steps:
as §1

In test [4] the test system is WaGa. The description is as above. The conditions noted are these: MCC and control cell lines, CellTiter-Glo viability, 72 h; series mostly up to 46 µM. Put shortly:
as §1
(In ATP-based viability assays light output follows the ATP content of the culture.)

The subject of test [5] is C33A. Put plainly: Primary qHTS to identify gynecologic anti-cancer compounds using libraries of approved drugs and bioactive compounds (AID 1345084). Also: nearly all actives have a fitted effect of over 55% in size. Also: potency is read from the fitted curve at half-maximal effect. The note with it: Gynecologic cancer cell panel viability, ATPlite luminescence, 48 h; series mostly up to 57.5 µM. An outline of the steps:
(§2)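 Cell viability after 48 h drug treatment, ATPlite luminescence readout; five doses.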

The test system of test [6] is CAOV3. Described as above. The note with it: Gynecologic cancer cell panel viability, ATPlite luminescence, 48 h; series mostly up to 57.5 µM. An outline of the steps:
as §2

For test [7], the system named is CASKI. The description is as above. The note with it: Gynecologic cancer cell panel viability, ATPlite luminescence, 48 h; series mostly up to 57.5 µM. An outline of the steps: as §2
Test [8] relates to Es-2. Described as above. The note with it: Gynecologic cancer cell panel viability, ATPlite luminescence, 48 h; series mostly up to 57.5 µM. Put shortly:
as §2

Test [9] has as its system HeLa. Described as above. The note with it: Gynecologic cancer cell panel viability, ATPlite luminescence, 48 h; series mostly up to 57.5 µM. An outline of the steps:
as §2

Test [10] deals with Hek293T. The test is described as above. The conditions noted are these: Gynecologic cancer cell panel viability, ATPlite luminescence, 48 h, control line for the selectivity index; series mostly up to 57.5 µM. Put shortly: as §2
Test [11] has as its system JEG-3. The test is described as above. The note with it: Gynecologic cancer cell panel viability, ATPlite luminescence, 48 h; series mostly up to 57.5 µM. An outline of the steps: as §2
Test [12] relates to OV90. The test is described as above. The note with it: Gynecologic cancer cell panel viability, ATPlite luminescence, 48 h; series mostly up to 57.5 µM. An outline of the steps: as §2
Test [13] relates to PA-1. The test is described as above. The conditions noted are these: Gynecologic cancer cell panel viability, ATPlite luminescence, 48 h; series mostly up to 57.5 µM. Put shortly:
as §2

Test [14] has as its system SKOV3. The test is described as above. The conditions noted are these: Gynecologic cancer cell panel viability, ATPlite luminescence, 48 h; series mostly up to 57.5 µM. Put shortly: as §2
Test [15] has as its system Tov-21-G. The description is as above. The conditions noted are these: Gynecologic cancer cell panel viability, ATPlite luminescence, 48 h; series mostly up to 57.5 µM. An outline of the steps:
as §2

Test [16] concerns Tov112D. Described as above. The conditions noted are these: Gynecologic cancer cell panel viability, ATPlite luminescence, 48 h; series mostly up to 57.5 µM. An outline of the steps: as §2
Test [17] is described as follows: Drug repurposing screens with cells derived from glioblastoma tumor samples (AID 1345199). Also: nearly all actives have a fitted effect of over 40% in size. Also: potency is read from the fitted curve at half-maximal effect. The conditions noted are these: GBM patient neurospheres viability, ATP luminescence, 48 h. Put shortly:
(§3)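 Four patient lines of CD133+ GBM neurospheres were screened at several concentrations; hits were retested in those lines plus three slower-growing GBM lines, using 48-hour treatment and ATP-based viability.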

Test [18] has as its system astro. The test is described as above. The note with it: viability, ATP luminescence, 48 h; series mostly up to 45.9 µM. Put shortly:
as §3

Test [19] has as its system NIH3T3. As to the kind of experiment: qHTS assay to identify novel small-molecules to repurpose for Merkel cell carcinoma treatment (AID 1296009). Also: nearly all actives have a fitted effect of over 60% in size. Also: potency is read from the fitted curve at half-maximal effect. The conditions noted are these: MCC and control cell lines, CellTiter-Glo viability, 72 h; at 44.8 µM (top of the series) unless noted. Put shortly: as §1
The nature of test [20]: qHTS assay to identify inhibitors of the type 1 interferon - major histocompatibility complex class I in skeletal muscle: Counter screen cell viability and HiBit confirmation (AID 1347412). Also: nearly all actives have a fitted effect of over 60% in size. The conditions noted are these: iHSKM muscle cells + IFN-b, HiBiT or CellTiter-Glo, 24 h, at 45.9 µM (top of the series). Put shortly:
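Human myoblast knock-in line, 4.0 ng/ml IFN-beta stimulation, 24 h compound treatment. Endpoints: HiBiT lytic luminescence (HLA-B level) and CellTiter Glo (ATP). Dosing 12 concentrations, 3-fold steps, 46 uM highest final.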

Where [21] appears, read: at 45.9 µM (top of the series), tumour line B.
Setting [22] is: at 45.9 µM (top of the series), tumour line D.
Where [23] appears, read: at 46.1 µM (top of the series), tumour line C.
% is scaled to controls: 0 for no effect and ±100 for the full control effect.

Take `CC(S)C(=O)NCC(=O)O` (configuration not stated): the Potency entry in [1], in test [2], in test [3], in [4], in [5] and in [6] was “inactive” each time. Moreover, the Potency result in test [7], in [8], in test [9], in [10], in test [11] and in [12] was “inactive” each time. For the same compound, the Potency result in test [13], in [14], in test [15], in [16] and in test [18] was “inactive” each time. Further, the activity, negative = cell killing is -0.523% (inactive) in [17] (setting [21]); -24.6% (inactive) in test [17] (setting [22]); -28.9% (inactive) in test [17] (at 46 µM (top of the series), tumour line A); -4.37% (inactive) in [17] (setting [23]).

As to `CNC[C@@H](O)[C@@H](O)[C@H](O)[C@H](O)CO`, the Potency entry in test [1], in test [2], in [3], in test [4] and in test [18] was “inactive” each time. Further, the compound was classed as inactive in test [19]. In addition, the activity, negative = cell killing in [17] (setting [21]) is 0.477% (inactive); in [17] (setting [22]), -17.4% (inactive); in test [17] (setting [23]) it was -4.13% (inactive).

Regarding `C[C@@H](c1ncncc1F)[C@](O)(Cn1cncn1)c1ccc(F)cc1F`, the Potency entry in test [1], in test [2], in [3] and in test [4] was “inactive” in each case.

Consider `Nc1ccn([C@@H]2O[C@H](CO)[C@@H](O)C2O)c(=O)n1` (some centres not stated), for which the Potency entry in test [1], in [2], in test [3], in test [4] and in test [18] was “inactive” throughout. The call in test [19] was inactive. Further, the activity, negative = cell killing in [17] (setting [22]) is -14.9% (inactive); in [17] (setting [23]), -25.6% (inactive). The Potency in [17] (tumour line A) was 7.08 µM (active).

Turning to `COC(=O)C1=C(C)NC(C)=C(C(=O)OCCCN2CCC(c3ccccc3)(c3ccccc3)CC2)C1c1cccc([N+](=O)[O-])c1` (configuration not stated), the Potency entry in test [1] was “inactive and 23.7 µM (active)”; in [2] it was “inactive and 11.9 µM (active)”; in [3], “inactive and 18.8 µM (active)”; in test [18], 17.8 µM (active). The call in test [19] was inactive. In addition, the Potency entry in [4], in [9], in [11], in test [15] and in [16] was “inactive” each time. Further, the activity change, negative = inhibition in [20] (HiBiT) was 4.03% (inactive); in [20] (Viability) it was -24.5% (inactive).

For `Nc1nc(Cl)nc2c1ncn2[C@H]1C[C@H](O)[C@@H](CO)O1`, the Potency was 0.418 µM (active) in test [1], 0.418 µM (active) in [2], 0.372 µM (active) in [3] and 418 nM (active) in [4].

Take `Cc1cc(O)c2c(c1)C(=O)c1cc(O)cc(O)c1C2=O`: the Potency entry in test [1], in [2], in test [3] and in [4] was “inactive” throughout.

`Clc1ccc(C(Cn2ccnc2)OCc2c(Cl)cccc2Cl)c(Cl)c1` (configuration not stated): the Potency result in test [1], in test [2], in [5], in test [6], in test [7] and in [8] was “inactive” each time. Besides, the Potency result in [9], in test [10], in test [11], in test [12], in test [13] and in [14] was “inactive” throughout. The Potency entry in [15] and in [16] was “inactive” throughout. For the same compound, the compound was classed as inactive in test [19]. Further, the Potency is 23.7 µM (active) and inactive in test [4]; 7.94 µM (active) in test [17] (tumour line A); 7.08 µM (active) in test [17] (tumour line D). In addition, in [17] (at 20 µM (top of the series), tumour line C), the activity, negative = cell killing was -9.14% (inactive).

In the case of `Cc1ccc(NC(=O)c2ccc(CN3CCN(C)CC3)cc2)cc1Nc1nccc(-c2cccnc2)n1`, the Potency result in [1], in test [2], in [3], in test [4], in test [5] and in test [7] was “inactive” throughout. Moreover, in test [9], the Potency result is “inactive”. In addition, in [19], the compound was classed as inactive. For the same compound, the Potency in test [12] was 35.5 µM (active); in [13], 25.1 µM (active); in test [17] (tumour line A), 12.6 µM (active); in test [17] (tumour line B) it was 20 µM (active); in [17] (tumour line D), 12.6 µM (active); in [18], 20 µM (active). Also, the activity, negative = cell killing in [17] (setting [23]) was 17.6% (inactive).
